Reference: PubChem BioAssay
Values without a mark were called inactive. Activity calls are given as the source filed them. Unless noted, no stated cut-off is given here; in the data, active means inhibition above about 28%; inactive means the rest.

What was measured:
[1] = StAR promoter reporter inhibitors, counter-screen for LRH-1 inverse agonist project, cell-based, luminescence, high throughput (AID 651611); settings: StAR promoter luciferase reporter counterscreen, at 3.6 µM, active compounds read high
[2] = molecular target: Nuclear receptor subfamily 5 group A member 2 (Homo sapiens) (UniProt O00482); experiment: LRH-1 (NR5A2) inverse agonists, retest, confirmation, cell-based, luminescence (AID 651613; in the data active means inhibition above about 42%;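 further: HEK293T cells co-transfected with LRH-1 and StAR promoter luciferase reporter; 0% = vehicle wells and 100% = parental cells lacking receptor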); settings: cell-based LRH-1 luciferase reporter, inverse agonism; at 3.6 µM; active compounds read high
Chain of Nuclear receptor subfamily 5 group A member 2 (Homo sapiens) (O00482 whole entry, looked up): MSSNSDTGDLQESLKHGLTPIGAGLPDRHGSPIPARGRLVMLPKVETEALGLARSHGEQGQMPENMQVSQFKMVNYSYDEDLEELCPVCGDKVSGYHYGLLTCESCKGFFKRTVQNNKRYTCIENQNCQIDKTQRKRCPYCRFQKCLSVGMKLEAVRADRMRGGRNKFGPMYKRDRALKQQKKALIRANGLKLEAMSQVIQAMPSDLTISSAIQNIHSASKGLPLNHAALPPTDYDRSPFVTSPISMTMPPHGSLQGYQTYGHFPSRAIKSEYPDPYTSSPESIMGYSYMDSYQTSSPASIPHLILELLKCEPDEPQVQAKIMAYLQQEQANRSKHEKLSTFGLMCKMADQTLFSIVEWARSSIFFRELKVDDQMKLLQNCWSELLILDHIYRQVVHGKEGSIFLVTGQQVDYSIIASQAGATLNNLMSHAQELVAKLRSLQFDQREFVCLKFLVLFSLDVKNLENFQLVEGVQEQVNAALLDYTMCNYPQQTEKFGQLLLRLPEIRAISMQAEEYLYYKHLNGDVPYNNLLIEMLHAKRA

[3] = molecular target: Steroidogenic factor 1 (Homo sapiens) (UniProt Q13285); experiment: SF1 (NR5A1) inverse agonists, counter-screen for LRH-1 inverse agonist project, cell-based, luminescence, high throughput (AID 651614; in the data active means inhibition above about 44%;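 further: cells cotransfected with StAR promoter reporter and SF1 expression vector; 0% = vehicle on cells with receptor and 100% = vehicle on cells lacking receptor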); settings: cell-based SF1 luciferase reporter, at 3.6 µM, active compounds read high
Chain of Steroidogenic factor 1 (Homo sapiens) (Q13285 whole entry, looked up, the tested form may be a part): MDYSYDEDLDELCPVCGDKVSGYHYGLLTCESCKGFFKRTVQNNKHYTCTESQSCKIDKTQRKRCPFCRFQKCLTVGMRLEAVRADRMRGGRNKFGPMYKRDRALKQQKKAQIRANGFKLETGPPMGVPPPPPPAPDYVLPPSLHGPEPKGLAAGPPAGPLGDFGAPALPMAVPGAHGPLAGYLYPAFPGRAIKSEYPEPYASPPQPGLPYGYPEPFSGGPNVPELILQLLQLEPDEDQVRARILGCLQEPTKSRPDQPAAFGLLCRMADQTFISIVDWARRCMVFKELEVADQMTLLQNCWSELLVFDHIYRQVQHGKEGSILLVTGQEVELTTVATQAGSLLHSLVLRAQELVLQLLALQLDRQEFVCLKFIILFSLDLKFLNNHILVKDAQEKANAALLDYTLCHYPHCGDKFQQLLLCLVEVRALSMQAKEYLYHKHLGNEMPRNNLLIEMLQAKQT

[4] = VP16 transactivation reporter inhibitors, counter-screen for LRH-1 inverse agonist project, cell-based, luminescence, high throughput (AID 651615; in the data active means inhibition above about 33%); settings: Gal4-VP16 luciferase reporter cells, at 3.6 µM, active compounds read high
[5] = tested on: transactivating tegument protein VP16 (Human herpesvirus 1); experiment: VP16 transactivation reporter inhibitors, counter-screen for SRC2 inhibitor project, cell-based, luminescence, single concentration (AID 652007; in the data active means inhibition above about 36%); settings: cell-based VP16 transactivation luciferase reporter, at 8.9 µM, active compounds read high
[6] = molecular target: Nuclear receptor coactivator 2 (Homo sapiens) (UniProt Q15596); experiment: SRC2 coactivator transcriptional activity inhibitors, confirmation, cell-based, luminescence, HEK293, triplicate (AID 652008;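 active means mean inhibition above 46.5%, the solvent-only control mean plus 3 SD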;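 further: 0% = DMSO-treated cells and 100% = Gossypol at 36 µM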); settings: HEK293 GAL4-SRC2 luciferase reporter, at 8.9 µM, active compounds read high
Chain of Nuclear receptor coactivator 2 (Homo sapiens) (Q15596 whole entry, looked up, the tested form may be a part): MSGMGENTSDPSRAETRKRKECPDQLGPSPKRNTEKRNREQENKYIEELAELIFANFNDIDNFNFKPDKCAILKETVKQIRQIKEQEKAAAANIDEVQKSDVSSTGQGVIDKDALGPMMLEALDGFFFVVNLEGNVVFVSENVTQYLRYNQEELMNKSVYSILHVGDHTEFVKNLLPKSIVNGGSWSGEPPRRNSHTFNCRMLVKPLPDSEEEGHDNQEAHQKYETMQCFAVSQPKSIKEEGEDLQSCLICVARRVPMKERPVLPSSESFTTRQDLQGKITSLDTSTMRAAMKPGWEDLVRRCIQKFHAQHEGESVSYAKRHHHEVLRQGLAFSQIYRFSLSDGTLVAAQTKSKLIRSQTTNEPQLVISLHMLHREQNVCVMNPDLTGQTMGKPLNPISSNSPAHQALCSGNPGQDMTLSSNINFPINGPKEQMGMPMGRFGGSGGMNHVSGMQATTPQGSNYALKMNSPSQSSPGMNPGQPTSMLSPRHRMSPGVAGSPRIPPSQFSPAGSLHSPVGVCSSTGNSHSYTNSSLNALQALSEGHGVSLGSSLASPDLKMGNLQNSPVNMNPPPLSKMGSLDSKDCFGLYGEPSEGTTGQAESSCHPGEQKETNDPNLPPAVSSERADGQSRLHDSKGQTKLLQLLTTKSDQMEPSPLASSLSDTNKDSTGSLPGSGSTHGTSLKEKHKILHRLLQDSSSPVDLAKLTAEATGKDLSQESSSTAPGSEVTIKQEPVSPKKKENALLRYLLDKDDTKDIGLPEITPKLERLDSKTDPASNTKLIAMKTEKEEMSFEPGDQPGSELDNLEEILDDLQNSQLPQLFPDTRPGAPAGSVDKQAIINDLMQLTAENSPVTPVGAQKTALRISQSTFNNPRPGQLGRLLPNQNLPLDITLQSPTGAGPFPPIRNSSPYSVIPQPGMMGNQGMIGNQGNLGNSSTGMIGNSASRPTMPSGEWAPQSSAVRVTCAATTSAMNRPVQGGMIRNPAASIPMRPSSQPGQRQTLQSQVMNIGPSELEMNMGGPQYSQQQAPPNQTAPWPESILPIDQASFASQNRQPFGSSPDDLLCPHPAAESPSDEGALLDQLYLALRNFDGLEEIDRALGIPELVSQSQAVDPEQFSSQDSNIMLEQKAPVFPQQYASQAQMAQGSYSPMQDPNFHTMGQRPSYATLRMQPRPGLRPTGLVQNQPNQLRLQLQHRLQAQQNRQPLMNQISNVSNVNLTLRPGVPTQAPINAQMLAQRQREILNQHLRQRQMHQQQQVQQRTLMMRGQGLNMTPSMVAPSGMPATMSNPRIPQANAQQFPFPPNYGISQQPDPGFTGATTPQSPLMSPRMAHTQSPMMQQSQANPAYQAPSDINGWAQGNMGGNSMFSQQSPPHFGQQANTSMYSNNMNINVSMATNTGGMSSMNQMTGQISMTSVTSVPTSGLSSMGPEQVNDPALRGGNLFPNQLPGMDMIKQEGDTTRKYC

COC1C(O)C(C)OC(OC2CCC3(C)C(CCC4C3C(O)CC3(C)C(C5=CC(=O)OC5)CCC43O)C2)C1O (stereo not given)
inhibition [1]: 97.3% (active)
inhibition [2]: 110% (active)
inhibition [3]: 98.8% (active)
inhibition [4]: 91.1% (active)
inhibition [5]: 57.6% (active)
inhibition [6]: 22.7%

Cc1cc(OCC(=O)OC(C)C)c2c3c(c(=O)oc2c1)CCCC3
inhibition [1]: 14.7%
inhibition [2]: 57.9% (active)
inhibition [3]: 54.9% (active)
inhibition [4]: -9.99%

CCOc1cc(C=O)ccc1O
inhibition [1]: -4.06%
inhibition [2]: 41.4% (active)
inhibition [3]: 47.9% (active)
inhibition [4]: -3.05%

COC(=O)C(C)Oc1cc(C)cc2oc(=O)c3c(c12)CCC3 (stereo not given)
inhibition [1]: 47.8% (active)
inhibition [2]: 76.3% (active)
inhibition [3]: 67.7% (active)
inhibition [4]: -163%

NC(Cc1ccc(F)cc1)c1csc(Nc2ncccn2)n1 (stereo not given)
inhibition [1]: 40.1% (active)
inhibition [2]: 43.3% (active)
inhibition [3]: 38.9%
inhibition [4]: 49.8% (active)

COc1ccccc1-n1c(/C=C/c2ccccn2)nc2ccccc2c1=O
inhibition [1]: 16.9%
inhibition [2]: 63.3% (active)
inhibition [3]: 53.7% (active)
inhibition [4]: 4.69%

CCOC(=O)[C@]12Cc3cc(OC)ccc3[C@H]1N(C1CCCCC1)C(=O)c1ccccc12
inhibition [1]: 49.6% (active)
inhibition [2]: 93.3% (active)
inhibition [3]: 42.2%
inhibition [4]: 87.4% (active)

C[C@@H]1O[C@@H](O[C@@H]2C=C3CC[C@@H]4C(CC[C@]5(C)[C@@H](c6ccc(=O)oc6)CC[C@]45O)[C@@]3(C)CC2)[C@H](O)[C@H](O)[C@H]1O (stereo not given in full)
inhibition [1]: 97.1% (active)
inhibition [2]: 111% (active)
inhibition [3]: 98.8% (active)
inhibition [4]: 95.6% (active)
inhibition [5]: 67.9% (active)
inhibition [6]: 69.7% (active)

CCOC(=O)[C@]12Cc3cc(Cl)ccc3[C@H]1N(CC(=O)OC)C(=O)c1ccccc12
inhibition [1]: 72.7% (active)
inhibition [2]: 94.3% (active)
inhibition [3]: 64.4% (active)
inhibition [4]: 81.1% (active)

COC(=O)COc1cc(C)cc2oc(=O)c3c(c12)CCCC3
inhibition [1]: 3.14%
inhibition [2]: 46.5% (active)
inhibition [3]: 50.6% (active)
inhibition [4]: -11.3%

COC1/C=C/C=C(\C)Cc2cc(O)c(Cl)c(c2)N(C)C(=O)CC(OC(=O)C(C)C)C2(C)OC2C(C)C2CC1(O)NC(=O)O2 (stereo not given)
inhibition [1]: 64.9% (active)
inhibition [2]: 60.1% (active)
inhibition [3]: 62.5% (active)
inhibition [4]: 32.6% (active)

CN1C(=O)C(=Cc2ccc(N3CCCCCC3)cc2)C(=O)N(C)C1=O
inhibition [1]: 9.79%
inhibition [2]: 57% (active)
inhibition [3]: 48.1% (active)
inhibition [4]: -4.85%

CCOC(=O)[C@]12Cc3c(cc(OC)c(OC)c3OC)[C@H]1N(C1CCCCC1)C(=O)c1ccccc12
inhibition [1]: 45.9% (active)
inhibition [2]: 99.8% (active)
inhibition [3]: 46.2% (active)
inhibition [4]: 89.3% (active)

CC1=CC(O)C(O)C2(C)C1CC1OC(=O)CC3C(C)C(O)C(=O)C2C13CO (stereo not given)
inhibition [1]: 18.7%
inhibition [2]: 43% (active)
inhibition [3]: 45.9% (active)
inhibition [4]: -0.77%

CCOC(=O)[C@]12Cc3ccc(C)cc3[C@H]1N(C1CCCCC1)C(=O)c1ccccc12
inhibition [1]: 39.6% (active)
inhibition [2]: 98% (active)
inhibition [3]: 29.8%
inhibition [4]: 84.1% (active)

N#Cc1ccc(NC(=S)N2Cc3ccccc3-n3nncc3C2)cc1
inhibition [1]: -5.3%
inhibition [2]: 56.4% (active)
inhibition [3]: 47.5% (active)
inhibition [4]: 10.9%

C[C@@H]1O[C@@H](O[C@H]2C[C@@H](O)[C@]3(CO)[C@H]4[C@H](O)C[C@]5(C)[C@@H](C6COC(=O)C6)CC[C@]5(O)[C@@H]4CC[C@]3(O)C2)[C@H](O)[C@H](O)[C@H]1O (stereo not given in full)
inhibition [1]: 92.4% (active)
inhibition [2]: 103% (active)
inhibition [3]: 87.3% (active)
inhibition [4]: 66.4% (active)

CCOC(=O)c1c(C)n(CC(O)CN2CCOCC2)c2cc(Br)c(OC)cc12 (stereo not given)
inhibition [1]: 22%
inhibition [2]: 57.1% (active)
inhibition [3]: 47.9% (active)
inhibition [4]: -12.2%

Cc1ccccc1-n1c(/C=C/c2ccccn2)nc2ccccc2c1=O
inhibition [1]: 35.8% (active)
inhibition [2]: 49.5% (active)
inhibition [3]: 52% (active)
inhibition [4]: 5.08%

C=C1[C@@H](C)[C@H]2[C@H](Cc3ccccc3)NC(=O)[C@]23OC(=O)/C=C/[C@H](O)CCC[C@@H](C)C/C=C/[C@H]3[C@@H]1O
inhibition [1]: 52.7% (active)
inhibition [2]: 27.9%
inhibition [3]: 44.3% (active)
inhibition [4]: 27%

N#CCCn1cc(C(=O)Nc2ccc([N+](=O)[O-])cc2)c(-c2ccccc2)n1
inhibition [1]: 7.58%
inhibition [2]: 35.3%
inhibition [3]: 41.5%
inhibition [4]: 15.5%

COC(=O)C(C)Oc1cc(C)cc2oc(=O)c3c(c12)CCCC3 (stereo not given)
inhibition [1]: 14.4%
inhibition [2]: 63.3% (active)
inhibition [3]: 55.9% (active)
inhibition [4]: -29.8%

c1ccc2c(c1)[IH]c1ccccc1-2
inhibition [1]: 42.4% (active)
inhibition [2]: 78.5% (active)
inhibition [3]: 64.1% (active)
inhibition [4]: 72.8% (active)

N#Cc1ccc2nc(-c3ccc(CN4CCC(n5c(=O)[nH]c6ccccc65)CC4)cc3)c(-c3ccccc3)nc2c1
inhibition [1]: 43.8% (active)
inhibition [2]: 44% (active)
inhibition [3]: 43.2% (active)
inhibition [4]: 27.1%
